IEC-6 cytotox – counter-screen for KLF5 inhibitors: cytotoxicity in IEC-6 cells | IEC-6 cytotoxicity, luminescence viability | actives 0.78% (n = 290,000) | inhibition, % at 5 µM;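 further: 0% = plate median of test compound wells and 100% = cytotoxic reference compound wells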
BaF3 parental – parental Ba/F3 viability inhibition as JAK2V617F counter-screen. AID 1486. CellTiter-Glo ATP luminescence. inhibition, % at 5.6 µM. actives 1.1% (n = 220,000);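 active means inhibition above a per-campaign cutoff, the mean inhibition of all tested compounds plus 3 SD, cut at about 27% in these data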;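 further: 0% = DMSO wells and 100% = JAK Inhibitor I control wells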
APP 5UTR inh – APP translation inhibition; SH-SY5Y APP 5'UTR-luciferase reporter, luminescence; inhibition, % at 2 µM; actives 0.82% (n = 190,000);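 active means inhibition above a set limit, derived from the sample mean plus 3 SD, cut at about 45% in these data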
KLF5 inhibitor – kruppel-like factor 5 inhibition; inhibition, % at 5 µM; AID 1700; actives 0.23% (n = 290,000); DLD-1 KLF5 promoter-luciferase reporter, luminescence;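 active means inhibition above a per-plate limit of that plate's mean compound inhibition plus 3 SD, cut at about 60% in these data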;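 further: 0% = DMSO wells and 100% = LY294002 at 200 µM; higher means less KLF5 promoter-driven luciferase light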
Ba/F3 V617F tox – loss of viability in JAK2V617F-driven Ba/F3 cells; Ba/F3 EpoR-JAK2V617F viability, ATP luminescence; inhibition, % at 5.6 µM; actives 1.1% (n = 220,000);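 active means inhibition above the campaign mean plus 3 SD over all tested compounds, cut at about 24% in these data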;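 further: cytokine-independent growth of Ba/F3 cells driven by EpoR plus mutant JAK2; 0% = DMSO-treated cells and 100% = JAK inhibitor I control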
IEC-6 tox confirm – IEC-6 cytotoxicity, confirmation assay; shares compounds with IEC-6 cytotox; IEC-6 rat intestinal epithelial viability, luminescence; inhibition, % at 5 µM; actives 63% (n = 1,900);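 further: 0% = vehicle and 100% = reference cytotoxic drug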
Numbers without * were called inactive; . = no result shown. Compounds with a hit are over-represented: about 1.8% of the library has one in this group of screens. Unless noted, no stated cut-off is given here; in the data, active means inhibition above about 22%; inactive means the rest.

SMILES	IEC-6 cytotox	BaF3 parental	APP 5UTR inh	KLF5 inhibitor	Ba/F3 V617F tox	IEC-6 tox confirm
CC(=O)CC1OC(=O)C(Br)=C1NCc1ccccc1 (stereo not drawn)	34*	28*	71*	-28	75*	9
CN(C)c1ccc(-c2nn3c(-c4ccccc4Cl)nnc3s2)cc1	35*	13	90*	23	9	57*
CN1CCN(CCCNC(=O)c2cc3c(-c4ccc(Cl)cc4)nn(C)c3s2)CC1	16	10	8	-33	6	.
CC(=O)O[C@H]1C(=O)[C@@]2(C)C([C@H](OC(=O)c3ccccc3)[C@]3(O)C[C@H](OC(=O)[C@H](O)[C@@H](NC(=O)c4ccccc4)c4ccccc4)C(C)=C1C3(C)C)[C@]1(OC(C)=O)CO[C@@H]1C[C@H]2O (stereo partly drawn)	84*	.	.	56	.	77*
Cc1cc(C)cc(C(=O)N2CC(=O)Nc3ccccc32)c1	89*	82*	92*	48	78*	57*
Cc1c(C(=O)OCC2CCCO2)[nH]c2c1C(=O)CC(c1ccco1)C2 (stereo not drawn)	38*	4	33	-14	11	47*
CCCCn1c(N)c(N(CC)C(=O)C(c2ccccc2)c2ccccc2)c(=O)[nH]c1=O	1	6	-8	-11	0	.
CCOC(=O)c1nc(NNC(=O)c2ccc([N+](=O)[O-])cc2)sc1C	38*	.	.	53	.	21
O=C(CN1C(=O)CCC1=O)c1ccc(-c2ccccc2)cc1	-6	3	-28	-52	-2	.
COc1ccc(CCNC(=O)Nc2cc(F)c(F)cc2Cl)cc1OC	8	.	.	-23	.	.
C/C(=N\N=C1\NC(=O)C(Cc2ccccc2)S1)c1ccccc1 (stereo not drawn)	2	6	4	-19	0	.
OC1(c2ccc(Cl)cc2)CCN(Cc2cn[nH]c2-c2ccccc2)CC1	14	-1	.	-6	13	.
CCOC(=O)N1CCN(Cc2ccc(O)c3ncccc23)CC1	7	7	11	8	3	.
O=C(N/C(=C/c1ccc(F)cc1)C(=O)N1CCCC1)c1ccccc1	-9	.	.	-26	.	.
COC(=O)c1ccc(C)c(NS(=O)(=O)c2ccc(C)c([N+](=O)[O-])c2)c1	-1	1	-15	-10	1	.
Cc1onc(-c2ccccc2)c1C(=O)Nc1cc(C(F)(F)F)ccc1N1CCOCC1	77*	81*	70*	44	84*	50*
O=S(Cc1ccccc1)CC(O)(c1ccccc1)c1ccccc1 (stereo not drawn)	4	0	.	1	-2	.
COc1ccccc1/C=N/NC(=O)c1cc2c(OC)c(OC)ccc2[nH]1	47*	.	.	57	.	15
CN1CCN(c2ccc(NC(=O)c3ccc(-c4ccc(Br)cc4)o3)cc2)CC1	25*	10	2	-33	6	-6
Cc1ccc(OCC(=O)NNC(=S)NC(=O)C2CC2)c(C)c1	36*	.	.	26	.	14
CCOC(=O)N/N=C/c1ccc(N(CC)CC)cc1O	2	4	27	-32	3	.
C=C(C)COc1ccc(-c2[nH]ncc2-c2ccc(OC)c(OC)c2)c(O)c1	62*	66*	91*	51	81*	57*
COc1ccccc1C(=O)Nc1nnc(CCc2ccccc2)s1	44*	.	.	15	.	56*
Cc1ccccc1-c1ocnc1C(=O)Nc1ccccc1NC(=O)c1ccccn1	23*	.	.	-5	.	8
CCOc1ccc(C(CC(=O)O)NC(=O)Cc2ccc(Cl)cc2)cc1 (stereo not drawn)	-13	.	.	-34	.	.
SMILES	IEC-6 cytotox	BaF3 parental	APP 5UTR inh	KLF5 inhibitor	Ba/F3 V617F tox	IEC-6 tox confirm
O=C(NNC(=O)c1cc2ccccc2oc1=O)c1ccccc1[N+](=O)[O-]	8	.	.	-14	.	.
CC1CCCN(C(=O)c2ccc3c(c2)OCO3)C1 (stereo not drawn)	1	.	.	-34	.	.
CCC1=Nc2cc(C(=O)NCCN3CCCC3)ccc2Sc2ccccc21	-1	.	.	0	.	.
CCCC[n+]1c2ccccc2cc2ccccc21	-5	.	.	-26	.	.
O=c1[nH]c(CN2CCN(c3ccccc3O)CC2)nc2scc(-c3ccccc3Cl)c12	2	2	.	7	4	.
Clc1cccc(Cl)c1/C=N/Nc1c(Cl)cncc1Cl	58*	61*	.	9	79*	54*
CCCCCCCCCCCCCCCCn1cc[n+](C)c1	35*	69*	29	8	98*	32*
COc1ccc(-c2cc(=O)oc3cc(OCC(=O)NCc4ccccn4)ccc23)cc1	3	.	.	-15	.	.
O=C(O)c1cc(NC(=O)c2ccc([N+](=O)[O-])cc2)cc(NC(=O)c2ccc([N+](=O)[O-])cc2)c1	-16	.	.	-47	.	.
O=S(=O)(c1ccc(Cl)cc1)N1CCC(c2nc3ccccc3[nH]2)CC1	31*	.	.	3	.	28*
O=C(N/N=C/c1ccc([N+](=O)[O-])o1)c1cc(-c2ccc(-c3ccccc3)cc2)nc2ccccc12	36*	62*	90*	32	64*	52*
CCOC(=O)c1c(C)nc2sc(C(=O)Nc3ccc(OC)cc3)c(N)c2c1-c1ccc(OC)cc1	-5	7	2	-22	2	.
Cc1cccc(C)c1NS(=O)(=O)c1ccc(-c2cnc(C3CC3)o2)cc1	94*	.	.	47	.	72*
COc1ccc(OC)c(-c2cc(C(=O)N/N=C(\C)c3cccnc3)c3ccccc3n2)c1	8	.	.	0	.	.
O=C(Nc1cccc(Cl)c1)Nc1nccs1	11	6	-40	-88	1	.
COc1cc(NC2CCCCC2O)c2nc(-c3ccc(Cl)cc3)ccc2c1 (stereo not drawn)	23*	0	.	-52	-3	11
C=CCNc1nnc(Cc2ccc(C(C)C)cc2)c(=O)[nH]1	23*	.	.	17	.	14
O=C(CC1Oc2ccccc2NC1=O)NCc1ccccc1 (stereo not drawn)	-7	0	-2	-23	-5	.
CCOC(=O)Nc1nc(-c2ccccc2)c(C(=O)c2ccccc2)s1	86*	80*	94*	55	80*	58*
CNC(=O)/C(C#N)=C1\SC(Cc2ccc(F)cc2)C(=O)N1c1ccccc1C (stereo not drawn)	7	-2	.	-14	3	.
Cc1[nH]n(-c2ccccc2)c(=O)c1/C=N/NC(=O)c1cccc(F)c1	22*	.	.	61	.	10
Cc1ccc(N(C)S(=O)(=O)c2ccc(-c3cnc(C4CC4)o3)cc2)cc1	76*	.	.	52	.	55*
Cc1ccc(S(=O)(=O)NNc2ccccc2)c(C)c1	-3	-1	-36	-17	-1	.
Nc1ncn(-c2ncc(C(F)(F)F)cc2Cl)n1	-4	3	-2	-38	-1	.
Cc1ccccc1NC(=O)c1nc(S(C)(=O)=O)ncc1Cl	40*	.	.	4	.	15
SMILES	IEC-6 cytotox	BaF3 parental	APP 5UTR inh	KLF5 inhibitor	Ba/F3 V617F tox	IEC-6 tox confirm
O=C(N/N=C/c1ccccc1)c1n[nH]c2c1CCCC2	6	2	-105	-81	1	.
N#Cc1c(NC(=O)c2ccc([N+](=O)[O-])o2)sc2c1CCC2	39*	.	.	-34	.	16
N=c1c(C(=O)NCC2CCCO2)cc2c(=O)n3ccccc3nc2n1Cc1ccccc1 (stereo not drawn)	-4	.	.	-42	.	.
c1cnc2ccc(C(c3nnnn3C3CCCCC3)N3CCCCC3)cc2c1 (stereo not drawn)	0	3	3	-38	-1	.
COc1cccc2sc(NN)nc12	10	2	-26	-18	2	.
COc1ccc(N2CC(O)=C(c3nc4ccccc4s3)C2=N)cc1	4	4	-14	-24	3	.

Screening results from PubChem.
